WT yeast gro inh – growth inhibition of WT yeast, mitochondrial fusion screen; inhibition, % at 10 µM; AID 1362; actives 2.1% (n = 190,000); mitochondrial fusion phenotypic screen, WT strain; in the data active = inhibition above about 58%; tested in S. cerevisiae
HCT116 PTEN-null – growth suppressors of cells with PTEN tumor suppressor deletion; HCT116 PTEN-null viability, CellTiter-Glo, 60 h; active compounds read low; viability, % at 10 µM; actives 1.2% (n = 140,000);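 active = viability at or below a set limit, 4 SD under the median of all tested compounds, cut at about 3.7% in these data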;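 also: PTEN knockout HCT116 line with beta catenin targeted HCT116 as companion control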
bCat KO growth – beta-catenin-lacking colon tumor cell growth suppression; actives 1.5% (n = 140,000); viability, % at 10 µM; AID 818; HCT116 beta-catenin knockout viability, CellTiter-Glo, 60 h; active compounds read low;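 active = viability at or under a set limit, the compound median less 4 SD, cut at about 6% in these data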
hDAT+cocaine – human DAT dopamine uptake with cocaine, either direction; LLC-PK1 hDAT cells, [14C]-dopamine uptake with cocaine IC80; actives deviate in either direction; B-score at 10 µM; actives 1.3% (n = 110,000);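 active = Z score or B-score, a plate-position-corrected score, falls beyond the plate's 99.7% confidence bounds, in either direction; inactive = both scores lie inside the 99.7% bounds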
Target sequence (Q01959 whole entry, looked up): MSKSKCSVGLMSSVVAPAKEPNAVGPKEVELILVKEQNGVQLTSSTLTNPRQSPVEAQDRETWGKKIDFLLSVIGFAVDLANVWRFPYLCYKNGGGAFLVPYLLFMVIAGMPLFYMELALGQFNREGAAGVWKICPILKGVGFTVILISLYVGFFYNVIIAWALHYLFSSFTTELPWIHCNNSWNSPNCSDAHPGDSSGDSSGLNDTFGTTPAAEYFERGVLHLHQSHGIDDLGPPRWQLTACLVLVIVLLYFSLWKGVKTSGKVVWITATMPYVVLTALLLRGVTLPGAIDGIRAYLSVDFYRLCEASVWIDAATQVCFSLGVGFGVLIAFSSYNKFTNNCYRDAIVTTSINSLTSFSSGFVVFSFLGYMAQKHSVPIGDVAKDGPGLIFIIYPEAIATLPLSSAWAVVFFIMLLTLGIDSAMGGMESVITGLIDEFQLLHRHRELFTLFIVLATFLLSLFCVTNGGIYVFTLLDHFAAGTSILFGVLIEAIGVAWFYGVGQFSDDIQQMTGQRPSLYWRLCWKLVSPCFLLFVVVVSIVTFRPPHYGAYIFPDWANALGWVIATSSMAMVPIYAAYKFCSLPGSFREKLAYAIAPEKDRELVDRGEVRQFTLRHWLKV
Large screens that a line does not name were inactive; ! = not active in a repeat. This is a sample that favours compounds with a hit; in the whole collection about 3.6% have one here.

Cc1cccc(NC(=O)CN2C(=O)S/C(=C\c3ccc(O)c([N+](=O)[O-])c3)C2=O)c1	none (no result: HCT116 PTEN-null, bCat KO growth, hDAT+cocaine)
COc1ccccc1C(=O)Nc1nnc(-c2ccc3c(c2)CCCC3)o1	WT yeast gro inh 60
CC(C)C(=O)Nc1ccnc(-c2cccnc2)n1	none
COc1ccc2c(c1)c(CC(=O)O)c(C)n2C(=O)c1ccc(Cl)cc1	hDAT+cocaine 4.1
Cc1cccc(Cn2nnc3c2C(=O)c2ccccc2C3=O)c1	HCT116 PTEN-null 3.0, bCat KO growth 4.5
Cc1cc(N/N=C/c2cccc(Cl)c2)nc(NCc2ccccc2)n1	WT yeast gro inh 82.1 (no result: hDAT+cocaine)
c1ccc(-c2nc(NCCCn3ccnc3)c3oc4ccccc4c3n2)cc1	hDAT+cocaine 3.5
Cc1cccc(NC(=S)NC2CC3CCCC(C2)N3Cc2cccs2)c1 (centres undefined)	none
COc1cccc(Nc2nc(-c3sc(NC(=O)c4ccccc4)nc3C)cs2)c1	WT yeast gro inh 66
CCOc1ccc(NC(=O)Nc2ccccc2SC)cc1	none (no result: HCT116 PTEN-null, bCat KO growth, hDAT+cocaine)
CCOC(=O)C1CCN(C(=O)CSc2nccc(C)n2)CC1	none (no result: HCT116 PTEN-null, bCat KO growth, hDAT+cocaine)
O=c1c2cn[nH]c2nc(SCc2c(F)cccc2F)n1-c1ccc(Cl)cc1	WT yeast gro inh 73 (no result: HCT116 PTEN-null, bCat KO growth, hDAT+cocaine)
COc1cccc(N/C(C)=C/C(=O)c2ccc(Br)cc2)c1	WT yeast gro inh 65.0
CCCc1cc(=O)[nH]c(SCC(=O)N(CC(C)C)C2CCS(=O)(=O)C2)n1 (centres undefined)	hDAT+cocaine 3.07
Cc1noc(C)c1C(=O)Nc1cccnc1	none
CCC(C(=O)NC1CCCC1)N(C(=O)Cn1nnc(-c2ccc(OC)c(OC)c2)n1)C1CCCCC1 (centres undefined)	none
Cc1cc(Nc2cccc(Cl)c2)nc(NCc2ccccc2)n1	WT yeast gro inh 97.2 (no result: hDAT+cocaine)
Cc1cc(Cl)ccc1OCCCC(=O)OCC(N)=O	none (no result: HCT116 PTEN-null, bCat KO growth, hDAT+cocaine)
CC1CC1C(=O)Nc1nc(-c2cccs2)c(-c2cccs2)s1 (centres undefined)	WT yeast gro inh 76 (no result: hDAT+cocaine)
N=c1c2c(-c3ccccc3)c(-c3ccccc3)n(Cc3ccco3)c2ncn1CCO	HCT116 PTEN-null 1.7, bCat KO growth 1.4
CCCN1C(=O)c2ccccc2NC1c1ccc(OC)c(CSc2ccccn2)c1 (centres undefined)	WT yeast gro inh 63.6 (no result: hDAT+cocaine)
CN(C)CCCN1c2ccccc2Sc2ccc(Cl)cc21	HCT116 PTEN-null 2.7!, bCat KO growth 1.8!
S=C(Nc1ccccc1)Nc1nc2ccccc2n1CCOc1ccc(Br)cc1	HCT116 PTEN-null 2.1, bCat KO growth 1.6 (no result: hDAT+cocaine)
COc1ccc(-c2cc(C(F)(F)F)n3nc(C(=O)NCc4ccco4)cc3n2)cc1	none
Cc1ccc(NC(=O)OCc2ccccc2S(C)=O)cc1 (centres undefined)	none (no result: HCT116 PTEN-null, bCat KO growth, hDAT+cocaine)
Cc1ccc2cc(CCNC(=O)c3ccco3)c(=O)[nH]c2c1	none
CCc1ccc(C2=CC(c3cc(Br)ccc3F)n3ncnc3N2)cc1 (centres undefined)	WT yeast gro inh 65
FC(F)(F)c1ccc(N2CCN(c3cc(-c4ccccc4)nc4ncnn34)CC2)nc1	WT yeast gro inh 63.6 (no result: HCT116 PTEN-null)
OCCSc1nc(-c2cccnc2)nc2ccccc12	none
CCN(CC)CCOc1ccc2c(c1)C(=NO)c1cc(OCCN(CC)CC)ccc1-2	HCT116 PTEN-null 2.0, bCat KO growth 1.9
CCOc1ccccc1C(=O)Nc1ccccc1-c1ccccc1	WT yeast gro inh 74.9 (no result: hDAT+cocaine)
Cc1ccc(OCCn2c(NC(=O)c3ccco3)nc3ccccc32)cc1	none
Cc1ccc2cc(CN(C(=O)c3ccco3)c3ccccc3C)c(=O)[nH]c2c1	WT yeast gro inh 96
CC1CC(C)CN(CCOc2cccc(Cl)c2Cl)C1 (centres undefined)	none (no result: hDAT+cocaine)
OC(CSc1c(Cl)cccc1Cl)CN1CCN(c2ccccc2F)CC1 (centres undefined)	WT yeast gro inh 66
CC(C)(C)c1ccc(-c2nnc(NC(=O)c3ccccc3)s2)cc1	none
Cc1cc(N/N=C/c2ccc(Cl)cc2)nc(NCc2ccccc2)n1	none (no result: hDAT+cocaine)
c1ccc(Nc2nc(-c3cccs3)cs2)nc1	none
COc1ccc(-n2c(CNc3ccc(C)cc3)nnc2SCC(=O)Nc2nc(-c3ccccc3)cs2)cc1	HCT116 PTEN-null 0.4, bCat KO growth 0.8
COc1ccc2oc(=N)c(-c3nnc4n3CCCCC4)cc2c1	none
CSc1nc2nccc(-c3ccc(Cl)cc3)n2n1	none
CC(C)Cn1c(N)c(C(=O)COC(=O)c2cc(C(F)(F)F)nc3c(C(F)(F)F)cccc23)c(=O)n(C)c1=O	WT yeast gro inh 61.2 (no result: hDAT+cocaine)
N#C/C(=C\c1ccc(O)c([N+](=O)[O-])c1)C(=O)NCc1ccccc1	none (no result: HCT116 PTEN-null, bCat KO growth, hDAT+cocaine)
O=C(Nc1ccccc1)N(Cc1ccccc1)CC(O)C(F)(F)F (centres undefined)	none
O=C(Nc1ccc(NC(=O)c2sc3ccccc3c2Cl)cc1)c1ccco1	HCT116 PTEN-null 1.5, bCat KO growth 1.4 (no result: hDAT+cocaine)
COc1ccc(/C=C/C(=O)c2ccc(NC(=O)c3cccs3)cc2)cc1OC	HCT116 PTEN-null 1.8, bCat KO growth 1.4
COc1ccc(-c2nnc(NC(=O)c3ccccc3C)o2)cc1	WT yeast gro inh 64 (no result: HCT116 PTEN-null, bCat KO growth)
O=C(NCc1ccco1)C1CC(c2ccc(C(F)(F)F)cc2)=NO1 (centres undefined)	none (no result: WT yeast gro inh, HCT116 PTEN-null, bCat KO growth)
Cc1ccc2nc(/C(C#N)=C/c3cn[nH]c3-c3ccc(F)cc3)[nH]c2c1	HCT116 PTEN-null 1.2, bCat KO growth 1.5
Cc1ccc(NC(=O)c2ccc(CSc3nnnn3C)cc2)cc1	none
COc1cccc(CN2CCN(Cc3c(C)nn(C(C)C)c3C)CC2CCO)c1 (centres undefined)	none (no result: HCT116 PTEN-null, bCat KO growth, hDAT+cocaine)
Cc1ccc(/C=C/C(O)=C2/C(=O)N(C)C3(C)CC2c2ccccc2O3)cc1 (centres undefined)	HCT116 PTEN-null 3.0, bCat KO growth 5.4
CC1CC(C)CN(CCOc2ccc(Cl)cc2Cl)C1 (centres undefined)	hDAT+cocaine -8.26
CCOC(=O)Cn1c(=NC(=O)c2sc3ccccc3c2Cl)sc2cc(S(N)(=O)=O)ccc21	HCT116 PTEN-null 2.8 (no result: hDAT+cocaine)
FC(F)Oc1ccccc1NC(=S)Nc1cccnc1	none (no result: HCT116 PTEN-null, bCat KO growth, hDAT+cocaine)
CCNc1nc(N)nc(-c2cc(Cl)ccc2O)n1	bCat KO growth 5.2 (no result: hDAT+cocaine)
Cc1ccc(/C=C2\CCCC3=C2NC(=S)NC3c2ccc(C)cc2)cc1 (centres undefined)	none (no result: hDAT+cocaine)
C=CC[C@]12C=C(OC)C(=O)C=C1O[C@@H](c1ccc3c(c1)OCO3)[C@H]2C	none (no result: WT yeast gro inh, HCT116 PTEN-null, bCat KO growth)
O=C(CCc1nc2ccccc2s1)Nc1cccnc1	none (no result: HCT116 PTEN-null, bCat KO growth, hDAT+cocaine)
c1ccc(CC2CCN(C(c3cccs3)c3nnnn3C3CCCC3)CC2)cc1 (centres undefined)	none
Cc1ccc(C)c(C(=O)Cn2ncc(Cl)c(Cl)c2=O)c1	HCT116 PTEN-null 1.3, bCat KO growth 1.8 (no result: WT yeast gro inh, hDAT+cocaine)
CS(=O)(=O)N1CCN(c2ccc([N+](=O)[O-])c(NCc3ccccc3)c2)CC1	none (no result: hDAT+cocaine)
CCCc1cc(-c2n[nH]c(=S)n2CC(C)C)cs1	WT yeast gro inh 62 (no result: hDAT+cocaine)
COc1ccc(NCc2nc3ccccc3n2CCOc2ccc(C)cc2)cc1	WT yeast gro inh 71.4 (no result: hDAT+cocaine)
CC(=O)Nc1ccc(N2CCN(C(=O)c3cccs3)CC2)cc1	hDAT+cocaine -8.2
COc1ccccc1OC(C)C(=O)Nc1nc(-c2ccc(S(=O)(=O)N3CCOCC3)cc2)cs1 (centres undefined)	none
C(=N\N(Cc1ccccc1)c1ccccc1)/c1cccnc1	WT yeast gro inh 74 (no result: HCT116 PTEN-null, bCat KO growth, hDAT+cocaine)
CCCCn1c(-c2csc3ccccc23)n[nH]c1=S	none (no result: hDAT+cocaine)
CC1(C)Cc2c(c(N3CCOCC3)nc3sc4c(=O)[nH]cnc4c23)CS1	none
COc1cc(OC)cc(C(=O)OCCNC(=O)Cn2cnc3c2c(=O)n(C)c(=O)n3C)c1	none (no result: HCT116 PTEN-null, bCat KO growth, hDAT+cocaine)

Bioassay records (PubChem)
